Measured values reported in PubChem BioAssay (NCI).
This is part of a sample that, as a whole, favours compounds with a hit. Of some 83,000 tested, about 20% had one in any assay.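 Negative percent growth values reflect cell death: -40 means 40% of the cells present at the start died, and -100 means all died.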 Values without a mark were called inactive. Calls of active or inactive are those of the source. Rule for the calls: active = growth percent below 10; inactive = the rest.

System: MDA-MB-468 breast
Assay: NCI-60 one-dose screen, 48 h (100 = growth as untreated, 0 = no growth, -100 = all killed)
Conditions: 10 µM unless noted

SMILES	growth
Cc1ccc(Nc2nc(SC(C)C)nc(-c3ccccc3)c2C#N)cc1	96.7%
Fc1cccc(Cl)c1/C=N/Nc1nc(N/N=C/c2c(F)cccc2Cl)nc(N2CCCCC2)n1	-14.2% (active)
N#Cc1c(-c2ccccc2)cc(-c2ccccc2)n(CCCC(=O)NO)c1=O	33.3%
CC(C)(C)CC(C)(C)c1ccc(OCCOCCSC(=N)N)cc1	-47.3% (active)
Cc1cc2ccccc2c[n+]1CC(=O)c1ccc(-c2ccccc2)cc1	13.3%
Cc1csc(Nc2cccc(Nc3nc(C)cs3)c2)n1	47.6%
O=C(CSc1nnc(-c2ccc(Cl)cc2)n1-c1ccccc1)Nc1cccc(Cl)c1	79.8%
Oc1ccccc1-c1nc2c3ccccc3c3ccccc3c2o1	83%
COc1ccc(-n2c(-c3ccccc3)c(-c3ccccc3)c3c(SCC(=O)N/N=C/c4ccc(Cl)cc4)ncnc32)cc1	77.6%
O=C(Nc1cccc(-n2cc(-c3ccncc3)c(-c3ccc(O)c(Cl)c3)n2)c1)c1cc(C(F)(F)F)cc(C(F)(F)F)c1	61.6%
CCc1oc2ccccc2c1C(=O)c1cc(Br)c(O)c(Br)c1	6.28% (active)
COc1ccc(OC)c(CCn2cncc2-c2c[nH]c3ccccc23)c1	41%
O=C1NC(=O)/C(=C/C=C/c2ccccc2)S1	63.3%
COc1cc2c(c(OC)c1)C1c3cc(OC)ccc3NC(=O)N1CC2 (centres undefined)	70.1%
NS(=O)(=O)Oc1ccc(NC(=O)C2CCCCCC2)cc1	109%
N/C(=N\OC(=O)c1ccccc1)C(C(=O)NOC(=O)c1ccccc1)C1CCCCC1 (centres undefined)	80.8%
O=C(Nc1nc2ccccc2s1)Nc1ccc([N+](=O)[O-])cc1Cl	89.9%
COc1ccc(-c2nc(NC(=O)CS(=O)(=O)c3ccc(F)cc3)sc2C)cc1	32%
COc1cc(Oc2cc(-c3cccnc3)ccc2NC(=O)Nc2ccc(F)cc2F)cc(OC)c1OC	97.7%
COc1ccccc1N(C(C)=O)C1=C(Cl)C(=O)c2ccccc2C1=O	-92.8% (active)

SMILES	growth
CC(O)c1nc2c(c(=O)n(C)c(=O)n2C)n1C (centres undefined)	105%
Cc1c(C2=CCCCC2)c2ccccn2c1C(=O)c1cccc(S(=O)(=O)N2CCOCC2)c1	51.5%
COc1cc(C=C2C(=O)NC(=S)NC2=O)cc(CN2CCCC2)c1O	110%
COc1ccc2[nH]c(=O)c(/C=C/C(=O)c3ccc(Nc4nccc(-c5ccc6ccccc6c5)n4)cc3)cc2c1	103%
Nc1c(C(=O)c2ccc(Br)cc2)sc2nc3c(cc12)CCCC3	79.1%
COc1cc(/C=N/NC(=O)c2ccccc2Nc2ccnc(C(F)(F)F)c2)ccc1O	80.5%
Cc1cc(Cc2cc(C)c(O)c(C)c2)cc(C)c1O	-0.94% (active)
Cc1ccc(S(=O)(=O)N/N=C2\CCCc3ccccc32)cc1	95.7%
CCOC(=N)CC(=O)Nc1cccc(C)c1Cl	90.8%
CS(=O)(=O)Nc1cc(-c2ccc3ncc(C#N)c(NCc4cccc(F)c4)c3c2)cnc1Cl	-37.9% (active)
COC(=O)C[C@@H]1CC=CC(=O)/C1=C(O)/C=C/c1ccccc1	-85.5% (active)
Cn1c(=O)c2[nH]c(C(O)C(O)C(O)C(O)CO)nc2n(C)c1=O (centres undefined)	118%
CCCCN(Cc1ccc(C(=O)NO)cc1)C(=O)Nc1ccc(OCCCCCCCCCn2cc(CCCCC(=O)N[C@H](C(=O)N3C[C@H](O)C[C@H]3C(=O)NCc3ccc(-c4scnc4C)cc3)C(C)(C)C)nn2)cc1	0.0949% (active)
O=C(OCC(O)C(=O)NC12CC3CC(CC(C3)C1)C2)c1cccc(Br)c1 (centres undefined)	99.9%
COC(=O)c1cc(Br)ccc1O	93%
COc1ccc(-n2nc(C)c3c(Nc4ccc(NC(=O)Nc5cc(C(F)(F)F)ccc5F)cc4)ncnc32)cc1	29.6%
O=C(/C=C(/C=C/c1csc2ccccc12)OB(F)F)/C=C/c1csc2ccccc12	-3.4% (active)
Cc1ccc(C)c2c1C(=O)OC2=O	110%
COc1ccc(/C=C/C(=O)c2cccc(NC(=O)CSc3nc4ccccc4c(=O)n3-c3ccccc3)c2)cc1OC	108%
